Assay results from PubChem BioAssay AID1159580 (chemical genetic matrix, 2015).
In all, about 5,500 compounds went through this assay and about 2,000 (36%) were called active. Not shown: some 18% with an inconclusive outcome. No stated cut-off is given here; in the data, active means normalized growth mostly below about 0.91 (no sharp cut-off); inconclusive means no clear call, values can overlap the other calls; inactive means mostly above about 0.92. Some of the results follow.

Test: chemical genetic growth profiling, strain panel (AID 1159580);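 further: tested at 20 µM; growth read once vehicle control cultures reached saturation at 30 °C; 1 = growth at the plate median or of vehicle wells; lower values mean less growth of the strain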
Conditions: growth OD

Measured: normalized growth

COS(C)(=O)=O
inactive: S. cerevisiae deletion strains, locus YJR075W, strain HOC1, active compounds read low 1.01 | S. cerevisiae deletion strains, locus YKL009W, strain mrt4, active compounds read low 1.03 | S. cerevisiae deletion strains, locus YKL068W, active compounds read low 1.01 | S. cerevisiae deletion strains, locus YKL085W, strain MDH1 (second series), active compounds read low 1.02 | S. cerevisiae deletion strains, locus YKL085W, strain MDH1, active compounds read low 1.02 | S. cerevisiae deletion strains, locus YKL160W, strain elf1, active compounds read low 1 | S. cerevisiae deletion strains, locus YKL190W, strain CNB1, active compounds read low 1 | S. cerevisiae deletion strains, locus YKR001C, strain vps1, active compounds read low 1.01 | S. cerevisiae deletion strains, locus YKR026C, strain gcn3, active compounds read low 0.996 | S. cerevisiae deletion strains, locus YKR091W, strain srl3, active compounds read low 0.993 | S. cerevisiae deletion strains, locus YLL001W, strain dnm1, active compounds read low 0.996 | S. cerevisiae deletion strains, locus YLL026W, active compounds read low 0.996 | S. cerevisiae deletion strains, locus YLL041C, strain sdh2, active compounds read low 1 | S. cerevisiae deletion strains, locus YLR027C, strain aat2, active compounds read low 0.97 | S. cerevisiae deletion strains, locus YLR039C, strain RIC1, active compounds read low 1.07 | S. cerevisiae deletion strains, locus YLR058C, strain SHM2, active compounds read low 1.01 | S. cerevisiae deletion strains, locus YLR102C, strain apc9, active compounds read low 1.01 | S. cerevisiae deletion strains, locus YLR113W, strain HOG1, active compounds read low 0.983 | S. cerevisiae deletion strains, locus YLR221C, strain rsa3, active compounds read low 0.961 | S. cerevisiae deletion strains, locus YLR258W, strain gsy2, active compounds read low 1.03 | S. cerevisiae deletion strains, locus YLR262C, strain YPT6 (second series), active compounds read low 0.997 | S. cerevisiae deletion strains, locus YLR262C, strain YPT6, active compounds read low 1.06 | S. cerevisiae deletion strains, locus YLR268W, strain sec22, active compounds read low 0.973 | S. cerevisiae deletion strains, locus YLR320W, strain mms22, active compounds read low 0.954 | S. cerevisiae deletion strains, locus YLR330W, strain CHS5, active compounds read low 1.01 | S. cerevisiae deletion strains, locus YLR342W, strain FKS1 (second series), active compounds read low 1.08 | S. cerevisiae deletion strains, locus YLR342W, strain FKS1, active compounds read low 0.992 | S. cerevisiae deletion strains, locus YLR357W, strain rsc2, active compounds read low 0.935 | S. cerevisiae deletion strains, locus YLR370C, strain arc18, active compounds read low 1 | S. cerevisiae deletion strains, locus YLR371W, strain rom2, active compounds read low 1.02 | S. cerevisiae deletion strains, locus YLR384C, strain iki3, active compounds read low 0.982 | S. cerevisiae deletion strains, locus YLR418C, strain cdc73, active compounds read low 0.95 | S. cerevisiae deletion strains, locus YML016C, strain PPZ1, active compounds read low 1 | S. cerevisiae deletion strains, locus YML032C, strain rad52, active compounds read low 1.03 | S. cerevisiae deletion strains, locus YML120C, strain ndi1, active compounds read low 1 | S. cerevisiae deletion strains, locus YML124C, strain tub3, active compounds read low 1.01 | S. cerevisiae deletion strains, locus YMR058W, strain fet3, active compounds read low 1.02 | S. cerevisiae deletion strains, locus YMR078C, strain ctf18, active compounds read low 1.02 | S. cerevisiae deletion strains, locus YMR125W, strain sto1, active compounds read low 0.992 | S. cerevisiae deletion strains, locus YMR129W, active compounds read low 0.997 | S. cerevisiae deletion strains, locus YMR205C, strain PFK2, active compounds read low 1 | S. cerevisiae deletion strains, locus YMR223W, strain ubp8, active compounds read low 1.05 | S. cerevisiae deletion strains, locus YMR231W, strain pep5, active compounds read low 0.985 | S. cerevisiae deletion strains, locus YMR263W, strain SAP30, active compounds read low 0.995 | S. cerevisiae deletion strains, locus YMR307W, strain GAS1, active compounds read low 1.05 | S. cerevisiae deletion strains, locus YNL067W, strain RPL9B, active compounds read low 1 | S. cerevisiae deletion strains, locus YNL071W, strain lat1, active compounds read low 1 | S. cerevisiae deletion strains, locus YNL128W, strain TEP1, active compounds read low 0.987 | S. cerevisiae deletion strains, locus YNL153C, strain GIM3, active compounds read low 0.976 | S. cerevisiae deletion strains, locus YNL183C, strain NPR1, active compounds read low 1 | S. cerevisiae deletion strains, locus YNL209W, strain ssb2, active compounds read low 1.01 | S. cerevisiae deletion strains, locus YNL233W, strain BNI4, active compounds read low 0.99 | S. cerevisiae deletion strains, locus YNL248C, strain rpa49, active compounds read low 0.998 | S. cerevisiae deletion strains, locus YNL250W, strain rad50, active compounds read low 1.02 | S. cerevisiae deletion strains, locus YNL271C, strain bni1, active compounds read low 1.02 | S. cerevisiae deletion strains, locus YNL298W, strain CLA4, active compounds read low 1.02 | S. cerevisiae deletion strains, locus YNL307C, strain MCK1, active compounds read low 1.03 | S. cerevisiae deletion strains, locus YNL322C, strain KRE1 (second series), active compounds read low 0.976 | S. cerevisiae deletion strains, locus YNL322C, strain KRE1, active compounds read low 1.01 | S. cerevisiae deletion strains, locus YNR049C, strain mso1, active compounds read low 0.995 | S. cerevisiae deletion strains, locus YNR052C, strain pop2, active compounds read low 1.03 | S. cerevisiae deletion strains, locus YOL006C, strain TOP1, active compounds read low 1.03 | S. cerevisiae deletion strains, locus YOL012C, strain htz1 0.976 | S. cerevisiae deletion strains, locus YOL147C, strain pex11, active compounds read low 1.01 | S. cerevisiae deletion strains, locus YOR001W, strain rrp6, active compounds read low 0.942 | S. cerevisiae deletion strains, locus YOR061W, strain CKA2, active compounds read low 1 | S. cerevisiae deletion strains, locus YOR069W, strain VPS5, active compounds read low 1.01 | S. cerevisiae deletion strains, locus YOR070C, strain gyp1, active compounds read low 0.989 | S. cerevisiae deletion strains, locus YOR080W, strain dia2, active compounds read low 0.986 | S. cerevisiae deletion strains, locus YOR083W, strain WHI5, active compounds read low 1.01 | S. cerevisiae deletion strains, locus YOR106W, strain vam3, active compounds read low 1.03 | S. cerevisiae deletion strains, locus YOR136W, strain idh2, active compounds read low 1.01 | S. cerevisiae deletion strains, locus YOR144C, strain elg1, active compounds read low 1 | S. cerevisiae deletion strains, locus YOR184W, strain ser1, active compounds read low 1.05 | S. cerevisiae deletion strains, locus YOR231W, strain MKK1, active compounds read low 0.987 | S. cerevisiae deletion strains, locus YOR265W, strain rbl2, active compounds read low 0.999 | S. cerevisiae deletion strains, locus YOR270C, strain vph1, active compounds read low 0.981 | S. cerevisiae deletion strains, locus YOR290C, strain snf2, active compounds read low 0.995 | S. cerevisiae deletion strains, locus YOR316C, strain cot1, active compounds read low 1.02 | S. cerevisiae deletion strains, locus YPL051W, strain arl3, active compounds read low 1.02 | S. cerevisiae deletion strains, locus YPL055C, strain LGE1, active compounds read low 0.968 | S. cerevisiae deletion strains, locus YPL078C, strain atp4, active compounds read low 1.01 | S. cerevisiae deletion strains, locus YPL106C, strain sse1, active compounds read low 0.99 | S. cerevisiae deletion strains, locus YPL240C, strain hsp82, active compounds read low 0.995 | S. cerevisiae deletion strains, locus YPL241C, strain CIN2, active compounds read low 1 | S. cerevisiae deletion strains, locus YPL256C, strain CLN2, active compounds read low 0.99 | S. cerevisiae deletion strains, locus YPR119W, strain clb2, active compounds read low 1 | S. cerevisiae deletion strains, locus YPR141C, strain kar3, active compounds read low 1.02 | S. cerevisiae deletion strains, locus YPR163C, strain tif3, active compounds read low 1 | S. cerevisiae deletion strains, locus YPR167C, strain met16, active compounds read low 1.01 | S. cerevisiae deletion strains, strain wtn01, active compounds read low 0.981 | S. cerevisiae strains, strain wild type, active compounds read low 1.01
